Consider 27 compounds from PubChem BioAssay (NCATS).

Assay [1] has as its target Aldehyde dehydrogenase, mitochondrial (Homo sapiens) (UniProt P05091). In words: qHTS for Inhibitors of the Aldehyde Dehydrogenase Family (ALDH2) Confirmatory screens (AID 2061303; active = well fitted inhibition curve with a large enough effect; title and protocol of this record describe different tests; also: nearly all actives have a fitted effect of over 45% in size; also: potency is read from the fitted curve at half-maximal effect). To be noted: ALDH inhibition qHTS; series mostly up to 45.4 µM. A general note: In qHTS, concentration-response curves come from the screen itself.
Assay [2] has the same target. In words: qHTS for Inhibitors of the Aldehyde Dehydrogenase Family (ALDH2) Primary screen (AID 2061308). Also: nearly all actives have a fitted effect of over 55% in size. Also: potency is read from the fitted curve at half-maximal effect. Conditions: ALDH2 enzyme inhibition qHTS, 1536-well; series mostly up to 56 µM.
The target of assay [3] is Retinaldehyde dehydrogenase 3 (Homo sapiens) (UniProt P47895). In words: qHTS for Inhibitors of the Aldehyde Dehydrogenase Family (ALDH1A3) Confirmatory screens (AID 2061311). Also: nearly all actives have a fitted effect of over 60% in size. Also: potency is read from the fitted curve at half-maximal effect. Conditions: ALDH inhibition qHTS; series mostly up to 46 µM.
The target of assay [4] is Retinal dehydrogenase 2 (Homo sapiens) (UniProt O94788). The assay can be described thus: qHTS for Inhibitors of the Aldehyde Dehydrogenase Family (ALDH1A2) Confirmation screens (AID 2061314). Also: nearly all actives have a fitted effect of over 65% in size. Also: potency is read from the fitted curve at half-maximal effect. Conditions: ALDH1A2 enzyme inhibition qHTS confirmation; series mostly up to 45.9 µM.
In assay [5] the target is Retinaldehyde dehydrogenase 3 (Homo sapiens) (UniProt P47895). The assay can be described thus: qHTS for Inhibitors of the Aldehyde Dehydrogenase Family (ALDH1A3) Primary screen (AID 2061315). To be noted: ALDH inhibition qHTS; series mostly up to 56 µM.
For assay [6], the target named is Aldehyde dehydrogenase 1A1 (Homo sapiens) (UniProt P00352). In words: qHTS for Inhibitors of the Aldehyde Dehydrogenase Family (ALDH1A1) Confirmatory screens (AID 2061316). Also: nearly all actives have a fitted effect of over 65% in size. Also: potency is read from the fitted curve at half-maximal effect. Conditions: ALDH inhibition qHTS; series mostly up to 47.3 µM.
Assay [7] addresses Retinaldehyde dehydrogenase 3 (Homo sapiens) (UniProt P47895). The assay can be described thus: qHTS for Inhibitors of the Aldehyde Dehydrogenase Family (ALDH1A3) Validation screen (AID 2061312). Also: nearly all actives have a fitted effect of over 45% in size. Conditions: ALDH1A3 enzyme inhibition qHTS validation, fluorescence; series mostly up to 84.7 µM.
Assay [8] can be described thus: BET inhibitor-based combinations targeting novel dependencies in MECOM-rearranged (r) AML: SET-2 cell line (AID 2202231). Also: potency is read from the fitted curve at half-maximal effect; nearly all actives have a fitted effect of over 35% in size. Conditions: SET-2 AML cells viability, CellTiter-Glo luminescence, 48 h; viability: hits give low values, concentration not given here. The procedure, abridged:
(§1)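 A 48 hr incubation preceded viability reading by CellTiter-Glo, with 15 min room-temperature development. Dose series had 11 points; normalization used DMSO and empty wells; AUC was computed and mean-centered per line as Z-AUC.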
In general terms: Cellular ATP, detected with luciferase, serves as a proxy for viable cell number.

Assay [9] can be described thus: BET inhibitor-based combinations targeting novel dependencies in MECOM-rearranged (r) AML: OCI-AML3 cell line (AID 2202232). Also: potency is read from the fitted curve at half-maximal effect; nearly all actives have a fitted effect of over 35% in size. To be noted: CellTiter-Glo luminescence, 48 h; Potency: OCI-AML3 viability; series mostly up to 46 µM. The procedure, abridged: as §1
A short description of assay [10]: BET inhibitor-based combinations targeting novel dependencies in MECOM-rearranged (r) AML: HNT-34 cell line (AID 2202234). Also: potency is read from the fitted curve at half-maximal effect; nearly all actives have a fitted effect of over 35% in size. To be noted: HNT-34 AML viability, CellTiter-Glo luminescence, 48 h; series mostly up to 46 µM. A digest of the protocol:
(§2)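 Each compound is tested in an 11-point concentration series against 500 seeded cells/well for 48 hr. The luminescent viability signal is normalized to DMSO and blank wells, then reduced to AUC and a cell-line-centred Z-AUC.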

Assay [11] in a line: BET inhibitor-based combinations targeting novel dependencies in MECOM-rearranged (r) AML: UCSD-AML1 cell line (AID 2202235). Also: potency is read from the fitted curve at half-maximal effect; nearly all actives have a fitted effect of over 40% in size. To be noted: UCSD-AML1 AML cells viability, CellTiter-Glo, 48 h; series mostly up to 46 µM. A digest of the protocol:
as §2

Assay [12] is described as follows: BET inhibitor-based combinations targeting novel dependencies in MECOM-rearranged (r) AML: AML-191 cell line (AID 2202236; also: potency is read from the fitted curve at half-maximal effect; nearly all actives have a fitted effect of over 35% in size). To be noted: AML-191 viability, CellTiter-Glo luminescence, 48 h; series mostly up to 46 µM. The procedure, abridged:
as §1

Assay [13] in a line: BET inhibitor-based combinations targeting novel dependencies in MECOM-rearranged (r) AML: AML-194 cell line (AID 2202237; also: potency is read from the fitted curve at half-maximal effect; nearly all actives have a fitted effect of over 40% in size). Conditions: AML-194 (MECOM-r AML) viability, CellTiter-Glo, 48 h; series mostly up to 46 µM. A digest of the protocol: as §1

Records with an inconclusive call do not appear. The source made the active and inactive calls. Unless noted, calls follow the shape of the dose curve; as a rule, active = well fitted curve in the direction sought with a large enough effect; inconclusive = small, poorly fitted or top-dose-only effect, or another doubt; inactive = no such curve, though single readings can be large; an effect the other way counts as inactive or inconclusive.

With `COc1ccc(C2=Nn3c(nnc3-c3ccccc3O)SC2)cc1`, the Potency entry in assay [1], in assay [2], in [3], in assay [4] and in [5] was “inactive” each time.

Regarding `Cc1ccc2nc3sc(C(=O)N4CCN(C)CC4)cc3cc2c1`, the Potency result in [1] and in assay [2] was “inactive” each time. Further, the figures for the Potency in assay [3] and in [4] were 22.5 µM (active) and 10.1 µM (active), respectively.

Consider `O=C1Nc2ccccc2/C1=C\c1ccc(C(=O)O)cc1`, for which the Potency entry in assay [1], in assay [2], in assay [3], in assay [4], in assay [5] and in assay [6] was “inactive” each time.

As to `NC(=O)C1CCN(c2ncc(-c3cccc(N4CCOCC4)c3)s2)CC1`, the Potency result in assay [1], in assay [2], in [3], in assay [4] and in [5] was “inactive” in each case. In addition, in assay [6], the Potency was 6.34 µM (active).

In the case of `CCOc1ccccc1-c1nnc2n1N=C(c1cccc(OC)c1)CS2`, the Potency entry in [1], in assay [2], in [3], in [4] and in assay [5] was “inactive” in each case.

For `Cc1cnc(-c2ccccc2C(C)O)nc1NCC1CCN(c2cccnc2)CC1` (stereo not drawn), the Potency result in assay [1], in assay [2], in [3] and in assay [5] was “inactive” each time. For the same compound, the Potency in assay [4] was 12.7 µM (active).

Turning to `Brc1ccc(-c2csc(N3CCC(c4nn[nH]n4)CC3)n2)cc1`, the Potency entry in assay [1], in assay [2], in assay [3], in assay [4] and in assay [5] was “inactive” each time.

Consider `COc1cc(Nc2nc(-c3ccncc3)nc3ccccc23)ccc1N1CCN(C)CC1`, for which the Potency result in assay [1] and in assay [2] was “inactive” each time.

As to `N#CN1CCC(NS(=O)(=O)c2ccc(F)cc2)CC1`, the Potency result in [1], in [2], in [3], in assay [4], in assay [5] and in [6] was “inactive” throughout.

With `CS(=O)(=O)c1ccc(C(=O)OCC(=O)N2Cc3ccccc3C2)cc1[N+](=O)[O-]`, the Potency result in [1], in assay [2] and in assay [5] was “inactive” throughout. Further, the Potency in assay [3] is 28.2 µM (active); in [4], 7.98 µM (active).

Regarding `O=C1CCCC2=C1C(c1[nH]ncc1Cl)NC(=NCc1ncc[nH]1)N2` (stereo not drawn), the Potency result in assay [1], in assay [2], in assay [3], in assay [4], in assay [5] and in [6] was “inactive” throughout.

For `C[C@H]1[C@H](/C=C/c2ccc(-c3ccccc3C#N)cn2)[C@@H]2[C@@H](C)OC(=O)[C@@H]2C[C@@H]1C`, the Potency entry in assay [1], in assay [2], in assay [3], in [7], in assay [4] and in assay [5] was “inactive” in each case. For the same compound, in assay [6], the Potency is 1.27 µM (active).

Consider `FC(F)(F)c1cc(-c2ccc(CNc3nc(-c4ccncc4)nc4ccccc34)cc2)ccn1`, for which the figures for the Potency in assay [1], in assay [3] and in [4] were 8.91 µM (active), 2.52 µM (active) and 10 µM (active), respectively. Also, the Potency result in assay [2] and in [5] was “inactive” each time.

For the compound `Nc1ccccc1NC(=O)c1ccc(CNC(=O)OCc2cccnc2)cc1`, the Potency entry in [1], in assay [2], in assay [3], in assay [7], in assay [4] and in assay [5] was “inactive” throughout. For the same compound, the Potency result in assay [6] was “inactive”. The Potency was 2.09 µM (active) in assay [8]; 2.35 µM (active) in assay [9]; 2.35 µM (active) in assay [10]; 1.66 µM (active) in assay [11]; 2.63 µM (active) in [12]; 4.68 µM (active) in assay [13].

With `O=C1Nc2ccccc2/C1=C\c1ccc(O)c(F)c1`, the Potency is 0.224 µM (active) in assay [1], 2.51 µM (active) in assay [2], 15.8 µM (active) in assay [3] and 5.65 µM (active) in assay [4]. For the same compound, the Potency entry in [5] and in assay [6] was “inactive” throughout.

Turning to `COc1cc(O)c(C(CC(=O)N2CCCC(C(C)C)C2)c2ccc3c(c2)OCO3)c(OC)c1` (stereo not drawn), the Potency entry in assay [1], in assay [2], in [3], in assay [4] and in [5] was “inactive” in each case.

Regarding `NC(=O)C1CCN(c2nc(-c3ccc(Cl)cc3)cs2)CC1`, the Potency entry in assay [1], in assay [2], in assay [3], in assay [4], in assay [5] and in assay [6] was “inactive” in each case.

As to `COc1cc(O)c(C(CC(=O)N2CCCC(CN3CCCCC3)C2)c2ccc3c(c2)OCO3)c(OC)c1` (stereo not drawn), the Potency result in assay [1] and in assay [2] was “inactive” each time.

In the case of `N#CC1CCN(c2nc(-c3ccc(Br)cc3)cs2)CC1`, the Potency entry in assay [1], in assay [2], in assay [3], in assay [4] and in assay [5] was “inactive” each time.

Turning to `CCOC(=O)C1CCN(c2nc(-c3ccc(Br)cc3)cs2)CC1`, the Potency result in assay [1], in assay [2], in [3], in assay [4], in assay [5] and in [6] was “inactive” throughout.

On to `O=C(Nc1cncc(NC(=O)c2cccs2)c1)c1cccs1`, for which the Potency entry in assay [1], in assay [2], in assay [4], in assay [5] and in [6] was “inactive” in each case. The Potency in assay [3] was 28.3 µM (active).

In the case of `Oc1cc(NCCc2cccnc2)cc2cccnc12`, the Potency result in [1], in [2] and in assay [4] was “inactive” each time. In addition, the Potency in [3] is 0.4 µM (active).

Take `O=C1NC(=O)C(c2cn(-c3ccccc3)nc2-c2ccc(F)cc2)N1` (stereo not drawn): the Potency result in assay [1], in assay [2], in [3], in assay [4], in assay [5] and in assay [6] was “inactive” each time.

Turning to `NC(=O)C1CCN(c2ncc(-c3cccc(N4CCCC4)c3)s2)CC1`, the Potency was 12.7 µM (active) in assay [1], 7.98 µM (active) in [3], 11.3 µM (active) in assay [4] and 3.57 µM (active) in assay [6]. Further, the Potency entry in assay [2] and in assay [5] was “inactive” each time.

As for `NC(=O)C1CCN(c2nc(-c3ccc(F)cc3)cs2)CC1`, the Potency result in assay [1], in [2], in assay [3], in assay [4] and in [5] was “inactive” throughout.

With `NC(=O)N1CCN(c2nc(-c3ccc(Br)cc3)cs2)CC1`, the Potency result in assay [1], in assay [2], in [3], in assay [4], in [5] and in [6] was “inactive” in each case.

Consider `C#Cc1nc(Nc2cccc(Cl)c2)nc(NC2CCCC2)n1`, for which the Potency in assay [1] is 31.6 µM (active); in assay [3], 14.1 µM (active); in [4] it was 8.91 µM (active). Further, the Potency result in assay [2] and in assay [5] was “inactive” throughout.
